Compounds with a hit are over-represented: about 19% of the library has one in this group of screens.
TDP1 block – blocks human tyrosyl-DNA phosphodiesterase 1. Q9NUW8. recombinant TDP1, AlphaScreen DNA substrate cleavage. Potency, µM (highest dose often 130 µM), inactives show at the highest dose activity change, negative = inhibition, hits mostly inhibitors. 350,000 tested, 0.28% active. AID 485290; further: nearly all actives have a fitted effect of over 40% in size
Target sequence (Q9NUW8 whole entry, looked up): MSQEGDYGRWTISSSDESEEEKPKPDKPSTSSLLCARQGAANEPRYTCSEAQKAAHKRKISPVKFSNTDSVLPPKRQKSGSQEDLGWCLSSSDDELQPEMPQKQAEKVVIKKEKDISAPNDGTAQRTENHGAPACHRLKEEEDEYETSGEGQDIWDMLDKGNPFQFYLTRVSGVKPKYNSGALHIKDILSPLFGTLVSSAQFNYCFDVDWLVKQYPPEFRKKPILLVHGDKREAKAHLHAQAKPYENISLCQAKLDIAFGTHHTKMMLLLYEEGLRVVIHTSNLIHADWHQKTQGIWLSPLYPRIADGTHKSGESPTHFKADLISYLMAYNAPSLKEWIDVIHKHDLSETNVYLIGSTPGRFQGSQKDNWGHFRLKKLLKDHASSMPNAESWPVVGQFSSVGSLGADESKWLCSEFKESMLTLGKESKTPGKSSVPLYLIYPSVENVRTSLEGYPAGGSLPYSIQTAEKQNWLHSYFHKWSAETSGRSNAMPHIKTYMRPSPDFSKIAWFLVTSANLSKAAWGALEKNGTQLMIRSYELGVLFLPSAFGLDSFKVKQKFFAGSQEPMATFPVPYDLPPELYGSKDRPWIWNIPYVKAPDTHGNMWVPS
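AlphaScreen read-out: signal falls as enzyme removes the 3' tyrosine-FITC from a 5'-biotinylated DNA oligo (15 nM, 5 min, RT). Enzyme was E. coli-made recombinant Tdp1 at 1 nM, exposed to compound for 15 min beforehand; beads 10 ug/ml, 10 min.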
RORg inh – inhibitors of mouse ROR gamma transcriptional activity; P51450; AID 2551; Potency, µM (top dose mostly 53.6 µM), inactives show at the top dose activity change, negative = inhibition, usual class: inhibitors; Drosophila S2 Gal4-RORgamma UAS-luciferase reporter, 20 h; 310,000 tested, 5.4% active; further: nearly all actives have a fitted effect of over 60% in size
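ROR gamma transcriptional activity was tracked as Gal4-UAS luciferase output in stably transfected Drosophila Schneider cells, with compound added 1 hr before 700 uM copper sulfate induction and a 20 hr ambient-temperature incubation.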
Gal4-VP16 FLuc – inhibits Gal4-VP16 luciferase reporter, ROR gamma counter-screen; AID 2546; Potency, µM (doses to about 53.6 µM), for the others: top-dose activity, negative = inhibition, hits mostly inhibitors; 310,000 tested, 3.5% active; Drosophila S2 Gal4-VP16 UAS-luciferase, luminescence, 20 h;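 further: Gal4-VP16 expression switched on by copper sulfate through the metallothionein promoter; nearly all actives have a fitted effect of over 50% in size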
DT40 TDP1 no CPT – qHTS for Inhibitors of human tyrosyl-DNA phosphodiesterase 1 (TDP1): qHTS in cells in absence of CPT | 420,000 tested, 15% active | DT40 Tdp1-/- hTDP1 cells, no CPT, ATP luminescence, 48 h | Potency, µM (titrated, usually from 46.2 µM), for the others: at the top dose activity change, negative = growth inhibition, hits mostly inhibitors; further: nearly all actives have a fitted effect of over 55% in size
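DT40 Tdp1-/-;hTDP1 cells, no CPT (DMSO vehicle only), 400 cells/well; compounds pin-transferred; ≥48 hr, 37 °C; CellTiter-Glo 30 min RT dark, luminescence read.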
TDP1 cell CPT – growth inhibition of DT40 Tdp1-/-;hTDP1 cells with camptothecin (screen for TDP1 inhibitors); AID 686979; chicken DT40 Tdp1-/-;hTDP1 cells + 20 nM CPT, ATP luminescence, 48 h; Potency, µM (top dose mostly 46.2 µM), for the others: top-dose activity change, negative = growth inhibition, usual class: inhibitors; 420,000 tested, 12% active; further: nearly all actives have a fitted effect of over 55% in size
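Chicken DT40 Tdp1-/- cells complemented with human TDP1, 400 cells/well, exposed to compounds plus 20 nM camptothecin for at least 48 h at 37 C; viability read as ATP content by CellTiter-Glo luminescence.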
Active calls of the source: *; ? = inconclusive; . = not tested or not shown; [ ] = dose if it differs, or a comment. The call rests on the fitted dose curve; in most records, active means well fitted curve in the direction sought with a large enough effect; inconclusive means small, poorly fitted or top-dose-only effect, or another doubt; inactive means no such curve, though single readings can be large; an effect the other way counts as inactive or inconclusive. On the % scale 0 is the no-effect control and ±100 the full control effect; potency means the concentration at half of the fitted maximal effect.

SMILES	TDP1 block	RORg inh	Gal4-VP16 FLuc	DT40 TDP1 no CPT	TDP1 cell CPT
O=C(NCc1ccco1)C1CCCN(S(=O)(=O)c2ccc(-n3cnnn3)cc2)C1 (stereo not drawn)	-1%	-22%	-8%	-4%	9%
CC(C)(C)NS(=O)(=O)c1ccc(NC(=S)NC(=O)C2CCC2)cc1	1%	18µM*	-16%	?	?
Cc1cc(C(=O)N2CCOCC2)ccc1[N+](=O)[O-]	3%	3%	-3%	5%	19%
CSCC(O)Cn1ncc2ccccc2c1=O (stereo not drawn)	6%	21%	-18%	0%	-5%
CCn1c(=O)c2c(nc3n2CC(C)CN3CCc2ccccc2)n(C)c1=O (stereo not drawn)	2%	2%	14%	?	21µM*
COc1ccc(Cl)cc1NC(=O)CSc1nnc(C)n2c1cc1sccc12	3%	.	.	-14%	0%
O=C(Nc1cc(S(=O)(=O)N2CCCCCC2)ccc1OCC(F)(F)F)C1CCC1	4%	?	?	-13%	-10%
COc1cc(/C=N/NC(=O)c2ccoc2C)cc(OC)c1OC	.	.	.	13µM*	?
COc1cccc(-c2cc3nc4c(c(NCC(C)(C)CN(C)C)n3n2)CCCC4)c1	6%	-20%	5%	?	?
COc1ccc(NC(=O)c2sc3ncn(CC(=O)N4CCN(c5ccccn5)CC4)c(=O)c3c2C)c(OC)c1	0%	-14%	-3%	8%	0%
CCOC(=O)c1cnc2c(C(F)(F)F)cccc2c1N1CCN(C)CC1	.	1%	5%	-23%	-8%
COC(=O)C1=C(C)NC(C)=C(C(=O)OC)C1C(=O)OCC(=O)Nc1ccc(C(C)=O)cc1	3%	-20%	-13%	0%	8%
Cc1ccccc1CC(=O)NCCN1CCOCC1	1%	.	.	27%	13%
O=C(CCC1N=C2c3ccccc3N=C(SCc3ccc(Cl)cc3)N2C1=O)NCc1cccs1 (stereo not drawn)	-2%	.	.	?	?
COC(=O)c1c(N)n(-c2cc(Cl)cc(Cl)c2)c2nc3ccccc3nc12	.	.	.	9.2µM*	16µM*
COc1ccc(Cl)cc1NC(=O)C(C)Sc1nnc(C2CC2)n1C1CC1 (stereo not drawn)	0%[56.1 µM]	.	.	-7%	-9%
CC(C)CC(=O)NNC(=S)Nc1ccc(S(N)(=O)=O)cc1	0%	18µM*	-3%[10 µM]	-5%	8%
COc1ccc(CN2CC(=O)N(c3cccc(Cl)c3)C2=S)cc1OC	.	1%	0%	15µM*	-77%
CC1(C)Cc2c(sc3ncnc(N)c23)CO1	5%	-1%	1%	-20%	-8%
CC(Sc1nnc(COc2ccc3ccccc3c2)n1C)C(=O)O (stereo not drawn)	-3%	-12%	-1%	-7%	3%
N/C(=N\OC(=O)COc1ccc2ccccc2c1)c1ccncc1	0%	11%	-17%	?	21µM*
O=C(NCc1ccc(N2CCCC2=O)cc1)c1ccc(F)cc1	4%	-1%	-8%	2%	2%
OCC1(CCCc2ccccc2)CCN(Cc2ccc(F)cc2)CC1	1%	-6%	-3%	?	?
CC(C)N1CCC(=NNC(=O)c2cccs2)CC1	3%	-2%	-6%	4%	-4%
Cc1ccccc1NC(=O)CN1CCc2ccccc2C1	.	11%	3%	-24%	3%
SMILES	TDP1 block	RORg inh	Gal4-VP16 FLuc	DT40 TDP1 no CPT	TDP1 cell CPT
CC(=O)Nc1ccc(S(=O)(=O)N2CCN=C2SCc2ccccc2C)cc1	3%	?	-10%	16µM*	?
CC(C)CC(=O)Nc1ccc([N+](=O)[O-])cc1Cl	-4%	-12%	-3%	4%	3%
CCOC(=O)c1ccc(N2C(=O)C3C(C2=O)C(C(=O)c2ccc(Cl)cc2)N2CCCC32)cc1 (stereo not drawn)	12%	?	?	21µM*	15µM*
Cc1ccc(-c2nc3cnccn3c2Nc2ccc3c(c2)OCO3)o1	9%	25%	20%	-21%	?
O=C(CSc1nc(Nc2ccccc2)nc(N2CCOCC2)n1)Nc1ccc([N+](=O)[O-])cc1	6%	-18%	-20%	15µM*	18µM*
NNC(=O)c1ccc(COc2ccc3ccccc3c2)cc1	.	-21%	-14%	21µM*	?
COc1cccc(C(=O)Nc2nc3nc(-c4ccccc4)cc(=O)n3[nH]2)c1	5%	.	.	-16%	-2%
C/C(=N/O)c1c(O)c(C)c(-c2ccccc2)n(-c2ccccc2)c1=O	4%	5.6µM*	5.6µM*	2%	0%
CC(=O)Oc1ccc(C(=O)Nc2cccc(C(=O)NC(C)(C)C)c2)cc1	-1%	3%	2%	-27%	11%
NS(=O)(=O)c1ccc(NC(=O)c2cccc3cc4ccccc4nc23)cc1	.	.	.	5.2µM*	5.8µM*
CC1(C)C2CC=C(/C=N/NC(=S)NCCc3ccccc3)C1C2 (stereo not drawn)	-3%	2µM*	7.1µM*	?	?
Cn1cc(C(=O)NC2CCCCCCC2)c(=O)c2cc(S(=O)(=O)N3CCCC3)ccc21	9%	-18%	4%	?	-27%
CCOC(=O)c1c(NC(=O)CSc2nnnn2C)sc(C)c1-c1ccc(C)cc1	6%	3%	-4%	16µM*	?
Cn1cc(S(=O)(=O)c2ccccc2)c(=O)c2cc(F)c(N3CCN(c4ccccc4)CC3)cc21	2%	.	.	?	?
C=CCn1cc(C(=O)c2cc(Br)ccc2O)cc(C#N)c1=O	5%	43%	-24%	?	18µM*
COc1ccccc1N(CC(=O)NCc1ccccc1)C(=O)CCC(=O)Nc1cc(C)ccn1	1%	?	-1%	?	-8%
Cc1ccccc1-n1nc2c(c1NC(=O)c1ccc(Br)o1)CSC2	-2%	42%	-3%	-3%	-8%
Cc1ccc(NC(=O)c2ccc(NC(=O)N3CCSc4ncccc43)cc2)cc1Cl	3%	.	.	12µM*	16µM*
COc1ccc(NC(=O)c2c(NCc3cccs3)sc3c2CCCCC3)c(OC)c1	8%	.	.	15µM*	?
Cc1ccc(S(=O)(=O)N2CCCC(C(=O)N3CCCc4ccccc43)C2)cc1 (stereo not drawn)	1%	22%	0%	21µM*	21µM*
Cc1ccc(S(=O)(=O)c2nnn3c2nc(NC2CCCCCC2)c2sccc23)cc1C	-3%	.	.	21µM*	15µM*
CCC(C)c1ccccc1NC(=O)c1[nH]c(C)c(C(C)=O)c1C (stereo not drawn)	4%	-13%	8%	-22%	-15%
